# Screening results from PubChem BioAssay.
# Only some compounds are listed: those with a hit (about 19% of all), similar ones and a draw of the others.
# AMA1 RON2 block = inhibitors of Plasmodium falciparum AMA1-RON2 interaction | AID 720542 | AlphaScreen AMA1-biotinylated RON2 peptide binding | Potency, µM (highest dose often 58.2 µM), for inactives: top-dose activity change, negative = inhibition, usual class: inhibitors | hit rate 0.2% among 360,000;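 note: potency is the fitted concentration of half-maximal effect; 0% = vehicle wells and -100% = peptide control; nearly all actives have a fitted effect of over 45% in size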
#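 AMA1 (3D7) with his tag at 25 nM final met compounds first, then biotinylated RON2 peptide at 25 nM; detection used donor plus acceptor beads, 10 µg/mL apiece, read by AlphaScreen after 30 min at room temperature.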
# Pf growth 96h = P. falciparum growth inhibition at 96 hours | P. falciparum luciferase reporter growth, 96 h | Potency, µM (titrated, usually from 28.7 µM), for the others: at the top dose activity change, negative = inhibition, most hits filed as inhibitors | hit rate 6.9% among 320,000 | AID 504834; note: potency is the fitted concentration of half-maximal effect; % is set by controls: 0 for no effect and ±100 for the full control effect
#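 Two-generation exposure (96 h) targets delayed-death phenotype. Reporter parasites carrying integrated firefly luciferase, in red cells at 2% hematocrit and 0.05% parasitemia final, kept at 37 C, 5% CO2; luminescence loss indicates inhibition.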
# Shiga toxin inh = blocks Shiga toxin action in Vero cells. Vero cells, Shiga toxin protein synthesis inhibition reporter. inhibition, % at 38.7 µM. hit rate 9.2% among 290,000; in the data active = inhibition mostly above about 28%, no sharp cut-off; inactive = mostly below about 43%; note: 0% is about no effect
# Pf growth 48h = inhibits P. falciparum growth in the first generation, 48 h; hit rate 5.9% among 310,000; Potency, µM (top dose mostly 28.7 µM), for inactives: top-dose activity change, negative = inhibition, usual class: inhibitors; P. falciparum luciferase growth in erythrocytes, 48 h; AID 504832; note: potency is the fitted concentration of half-maximal effect; % is set by controls: 0 for no effect and ±100 for the full control effect
#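 Here the parasites carry a stable luciferase gene and grow inside erythrocytes in Albumax-based RPMI medium with compound for one erythrocytic cycle. Activity is scored as loss of luminescent signal.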
# CHX counter = counter-screen for Shiga toxin inhibitors: cycloheximide protein synthesis inhibition. AID 2314. max response, %. cell reporter, cycloheximide protein synthesis inhibition counterscreen. hit rate 12% among 300,000; in the data active = max response mostly above about 13%, no sharp cut-off; inactive = mostly below about 14%; note: read at 38.3 µM for the half of the compounds with a filed dose; 0% is about no effect
# SARS PLpro yeast = SARS-CoV PLP inhibition in yeast; S. cerevisiae expressing SARS-CoV PLpro, growth rescue; hit rate 0.19% among 330,000; Potency, µM (titrated, usually from 32.9 µM), without a hit: top-dose activity, positive = growth rescue, actives largely listed as activators; AID 485353; calls by dose curve; note: potency is the fitted concentration of half-maximal effect; 0% is about no effect; nearly all actives have a fitted effect of over 55% in size
# * = called active by the depositor; ? = inconclusive; · = not tested or not shown; [ ] = another dose, or the depositor's remark. Unless noted, calls come from the whole dose curve; as a rule, active = well fitted curve in the direction sought with a large enough effect; inconclusive = small, poorly fitted or top-dose-only effect, or another doubt; inactive = no such curve, though single readings can be large; an effect the other way counts as inactive or inconclusive.
SMILES,AMA1 RON2 block,Pf growth 96h,Shiga toxin inh,Pf growth 48h,CHX counter,SARS PLpro yeast
CCOC(=O)c1sc(NC(=O)c2ccc(S(=O)(=O)N(C)C)cc2)nc1C,-4%,·,27,?,-3,-4%
COCCNC(=S)N=Nc1c(O)[nH]c2ccc([N+](=O)[O-])cc12,38%,?,-1,?,-2,-1%
Cc1noc(C)c1S(=O)(=O)N(C)C[C@H]1Oc2ccc(NC(=O)Cn3cnnn3)cc2C(=O)N([C@H](C)CO)C[C@@H]1C,-18%,·,·,·,·,0%
Cn1cccc1Cc1nnc(SCC(=O)Nc2cccc(Cl)c2)n1-c1ccc(F)cc1,0%,8.3µM*,-14,?,-7,15%
O=C(N/N=C/c1ccc(OCc2ccccc2)cc1)c1cccs1,-16%,?,66*,?,43*,8%
Clc1ccc(Cn2ncc3c(NCCN4CCOCC4)ncnc32)cc1,-2%,·,-4,?,-2,-1%
O=C(NCC1CCCO1)c1cccc(S(=O)(=O)N2CCCCC2)c1 (stereo not drawn),-3%,79%,·,28%,·,-5%
O=[N+]([O-])c1ccc(N=Nc2c(O)[nH]c3ccc(F)cc23)cc1,-22%,33%,56*,75%,44*,-3%
COCCNC(=O)CN(Cc1ccc(F)cc1)C(=O)CCC(=O)Nc1nccs1,0%,?,-7,45%,2,4%
COc1ccc(CC(=O)Nc2nc3ccccc3s2)cc1S(=O)(=O)N1CCOCC1,-24%,?,-14,?,1,?
COc1ccc(-n2cccc2/C=C2/NC(=O)N(c3cccc(Cl)c3)C2=O)cc1,-3%,72%,14,18%,22*,-14%
COc1ccc2c(c1)C1(Nc3ccccc3-c3nc4ccccc4n31)C(=O)N2C (stereo not drawn),-1%,15%,15,6.6µM*,-1,-5%
Cc1ccc(S(=O)(=O)NNC(=O)c2ccc3ccccc3n2)cc1,32%,?,8,-2%,-3,-3%
[O-]/C(=C(\C(=S)Nc1ccccc1F)[n+]1ccccc1)c1ccc(-c2ccccc2)cc1,19%,-8%,94,0%,18*,-2%
Cc1cccc(/C=N/NC(=O)c2cc(C)nc3ccccc23)n1,22%,28%,-13,-17%,-3,2%
Fc1cccc(F)c1-n1c(CN2CCCC2)csc1=S,-22%,5.9µM*,-13,?,10,2%
Cc1ccc(-c2noc(C3CCCCC3)n2)cc1,26%,73%,50*,113%,27,0%
Cc1ccc(NC(=O)C2CCCN(C(=O)c3ccc(Cl)cc3)C2)c(C)c1 (stereo not drawn),-11%,-25%,25,31%,15,-1%
Cc1cccc(-n2nc3c(c2NC(=O)c2ccc(S(=O)(=O)N4CCOCC4)cc2)CSC3)c1C,-6%,2%,3,12µM*,-2,-1%
CN(CC(=O)Nc1cccc(F)c1)C(=O)c1ccc(S(=O)(=O)N2CCCC2)cc1,-3%,?,·,?,·,-2%
N#CC1=C(N)NC(SCC(=O)c2ccccc2)=C(C#N)C12CCCC2,4%[2.32 µM],?,67*,-63%,40*,-1%
Cc1n[nH]c(=O)nc1N/N=C/c1ccc(O)c([N+](=O)[O-])c1,138%,53%,-3,?,14,6%
CC12CCC=CC1C(c1ccoc1)N(Cc1ccccc1)C2=O (stereo not drawn),·,·,16,·,-2,·
O=C(NCc1cccnc1)c1ccc(Cl)c(S(=O)(=O)Nc2ccccc2C(=O)NCc2cccnc2)c1,2%,?,-3,?,2,?
CCOC(=O)C1(CC2CCCCO2)CCN(Cc2nccn2-c2ccc(OC)cc2)CC1 (stereo not drawn),6%,-11%,-7,10µM*,-2,2%
O=C(c1cc(-c2ccccc2)n[nH]1)N1CCc2c([nH]c3ccccc23)C1c1ccccn1 (stereo not drawn),-30%,8.3µM*,25,?,-3,-3%
CC(C)c1ccc(C(N)=S)cc1,43%,-12%,-3,18%,8,0%
COCCN=C1NN=C(c2ccc(C)c([N+](=O)[O-])c2)CS1,51%,134%,63*,185%,47*,0%
Cc1cccc(-n2nnc(C(=O)NCc3ccco3)c2N)c1,2%,14%,38*,36%,21*,?
O=C1C(Cl)=C(Nc2ccc(F)cc2)C(=O)N1CCc1ccccc1,-5%,?,82*,8%,59*,1%
